Screens from PubChem.
Only some compounds are listed: those with a hit (about 8% of all), similar ones and a draw of the others.
KB-3-1 cytotox = KB-3-1 parental cell cytotoxicity | KB-3-1 viability, CellTiter-Glo ATP luminescence, 72 h | AID 1347075 | 1.4% of 400,000 active | Potency, µM (titrated, usually from 46.1 µM), hits mostly cytotoxic; further: nearly all actives have a fitted effect of over 60% in size
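Luminescent ATP read-out (CellTiter-Glo) measures survival of drug-naive KB-3-1 cells after 72 h compound exposure at 37 °C. Titration series was screened from lowest to highest concentration, with DMSO vehicle plates as background controls.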
HT1080-NT tox = kills 2HG-producing HT-1080-NT fibrosarcoma cells; Potency, µM (series often up to 46.1 µM), actives largely listed as cytotoxic; HT-1080-NT fibrosarcoma viability, CellTiter-Glo ATP luminescence, 48 h; AID 686970; 1.6% of 360,000 active;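 further: NT is the 2HG producing partner of a matched IDH1 knockdown line; nearly all actives have a fitted effect of over 55% in size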
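Toxicity toward the 2HG-producing NT line was scored as %Activity, normalised to DMSO and no-cell wells, from CellTiter-Glo luminescence after 48 hours' treatment.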
SW480 rereplic = inducers of DNA re-replication in SW480 colon cancer cells; Potency, µM (series often up to 46.1 µM), actives largely listed as activators; 1.8% of 340,000 active; SW480 DNA re-replication, Hoechst DNA content imaging, 48 h; further: nearly all actives have a fitted effect of over 55% in size
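Treated cells incubate 48 hr (37 C, 5% CO2), are stained 40 min with Hoechst, and nuclear fluorescence is enumerated; a rise in nuclei with high DNA signal marks re-replication.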
HT1080 IDH1KD tx = toxicity to HT-1080 IDH1 knockdown cells (counter line) | 2% of 360,000 active | Potency, µM (doses to about 46.1 µM), hits mostly cytotoxic | HT-1080 IDH1 knockdown viability, ATP luminescence, 48 h | AID 686971
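Viability of IDH1-knockdown HT-1080 fibrosarcoma cells was assessed by CellTiter-Glo after 48 h at 37 °C with titrated compound; concentration-effect curves were classified by fit quality and response size.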
MCF10A rereplic = inducers of DNA re-replication in MCF 10A breast cells | MCF 10A DNA re-replication, Hoechst nuclear intensity, 48 h | Potency, µM (titrated, usually from 46.1 µM), actives largely listed as activators | 2.9% of 350,000 active | AID 624296; further: nearly all actives have a fitted effect of over 50% in size
KB-V1 MDR tox = kills drug-selected multidrug resistant KB-V1 cells; KB-V1 MDR cells viability, CellTiter-Glo, 72 h; Potency, µM (series often up to 46.1 µM), most hits filed as cytotoxic; 3.4% of 400,000 active; AID 1347076; further: nearly all actives have a fitted effect of over 60% in size
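KB-V1 MDR subline cells in DMEM (phenol-red free, 10% FBS) exposed to compounds in qHTS concentration series for 72 h at 37 degrees C. Viability read by CellTiter-Glo luminescence; concentration-effect curves fitted after normalization and correction.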
Hits are given with their value; - = inactive; ? = inconclusive; . = no result given; ! = a repeat was not active. The call rests on the fitted dose curve; in most records, active means well fitted curve in the direction sought with a large enough effect; inconclusive means small, poorly fitted or top-dose-only effect, or another doubt; inactive means no such curve, though single readings can be large; an effect the other way counts as inactive or inconclusive.

SMILES | KB-3-1 cytotox | HT1080-NT tox | SW480 rereplic | HT1080 IDH1KD tx | MCF10A rereplic | KB-V1 MDR tox
CCNC(=O)C12CCC(C)(C(=O)C1Br)C2(C)C (configuration not stated) | - | - | - | - | - | -
Cc1cccn2c(=O)nc(SCC(=O)N3CCCCCC3)nc12 | - | - | - | - | - | -
COC(=O)c1c(N)n(-c2ccc(OC)c(Cl)c2)c2nc3ccccc3nc12 | - | . | . | . | . | -
COC(C(=O)Nc1ccc(S(=O)(=O)Nc2ccc(F)cc2)cc1)c1ccccc1 (configuration not stated) | - | ? | ? | ? | - | -
O=C1[C@@H](Oc2ccccc2)[C@@H](c2ccncc2)N1c1ccncc1 | - | - | - | - | 0.18µM | -
Cc1nc2nc3c(cn2n1)C(=O)CC(C)(C)C3 | - | - | ? | - | - | -
Cn1c(=O)c(=O)n(C)c2cc(S(=O)(=O)N3CCC(Cc4ccccc4)CC3)ccc21 | - | - | - | - | - | -
N#CN=CN1CC=C(c2ccc(Cl)cc2)CC1 | 9.2µM | - | . | - | . | 2.3µM
CC[n+]1c(/C=C/N(C)c2ccccc2)oc2ccc(F)cc21 | 5.8µM | ? | ? | ? | ? | -
CCN1C(=O)c2cccc3c(S(=O)(=O)Nc4ccccc4)ccc1c23 | ? | - | - | - | 23µM | 12µM
CCOC(=O)C1=C(C)Nc2nnnn2C1c1ccccc1Cl (configuration not stated) | - | - | - | - | - | -
O=C(O)c1[nH]c2ccc([N+](=O)[O-])cc2c1-c1ccccc1 | - | - | - | - | - | -
CCOCc1c(C(=O)Nc2ccc3nc(N4CCOCC4)sc3c2)oc2ccccc12 | ? | - | - | - | ? | 21µM
COC(=O)c1scc(-c2ccc(C)cc2)c1S(=O)(=O)Nc1cccc(C(F)(F)F)c1 | - | . | . | . | . | -
Cc1ccccc1-n1nnnc1Sc1nnnn1-c1ccccc1 | ? | ? | ? | 15µM | 15µM | ?
Cc1cccc(NC(=S)N/N=C/c2c[nH]c3ccccc23)c1 | 11.6µM | 23.1µM | 11.6µM | 16.4µM | 1.84µM | ?
CCc1nc2ccc(C(=O)N3CCN(S(=O)(=O)CC)CC3)cn2c1N(C)C(=O)C1CCCCC1 | - | - | . | - | . | -
Cc1cc(C(=O)CCl)c(C)n1-c1ccon1 | ? | - | 12µM | 21µM | ? | ?
CCOC(=O)c1c(Cl)c(C)nn1-c1nc(OC)cc(OC)n1 | ? | - | - | - | - | 2.9µM
CCOC(=O)c1c(N/N=C/c2cccnc2)n[nH]c1C | 9.2µM | ? | ? | ? | ? | 5.8µM
COc1ccc(C(C)(O)c2nc(-c3cccc(C(=O)O)c3)cs2)cc1 (configuration not stated) | - | - | . | - | . | -
COc1ccc(C2CC(=O)C=C(NCc3ccccc3)C2)cc1 (configuration not stated) | ? | 23µM | ? | 18µM | ? | ?
Cc1ccc(OC(=O)c2oc3ccc(F)cc3c2C)c(C)c1 | - | - | 18µM | - | ? | -
Cc1onc(-c2ccccc2)c1C(=O)N/N=C/C(Br)=C/c1ccccc1 | ? | - | 0.23µM | - | ? | 15µM
CCn1c2ccccc2c2cc(NC(=O)CSc3nnc(-c4cccc(C)c4)o3)ccc21 | 23.1µM | - | ? | - | ? | ?
CCc1c(C)nc(Nc2nc(C)c3cc(OC)ccc3n2)[nH]c1=O | - | - | - | - | ? | ?
O=S(=O)(CCNCc1ccco1)NCc1ccccc1 | - | - | - | - | - | -
COc1ccc(Cc2noc(CN(C)CC(O)c3ccccc3)n2)cc1OC (configuration not stated) | - | - | - | - | - | -
O=C(NCCNc1ccc([N+](=O)[O-])cc1C(F)(F)F)c1ccccc1 | - | - | - | - | - | 16µM
Cc1[nH]c2ccccc2c1/C=N/NC(=O)c1cccs1 | - | - | - | - | - | ?
